Source: PubChem BioAssay (National Center for Advancing Translational Sciences (NCATS))
Vaccinia mCherry – inhibitors of vaccinia virus infection (mCherry reporter signal); Vaccinia virus mCherry reporter infection, fluorescence; 0.63% of 310,000 active; Potency, µM (top dose mostly 36.5 µM), inactives show top-dose activity change, negative = inhibition, hits mostly inhibitors; calls by dose curve; tested in A549 cells; note: potency is the fitted concentration of half-maximal effect; % is set by controls: 0 for no effect and ±100 for the full control effect; nearly all actives have a fitted effect of over 35% in size
Shiga toxin inh – Shiga toxin inhibition. Vero cells, Shiga toxin protein synthesis inhibition reporter. inhibition, % at 38.7 µM. 9.2% of 290,000 active; in the data active = inhibition mostly above about 28%, no sharp cut-off; inactive = mostly below about 43%; note: 0% is about no effect
Cycloheximide cs – counter-screen hit for Shiga toxin inhibitors, cycloheximide | cell reporter, cycloheximide protein synthesis inhibition counterscreen | max response, % | 12% of 300,000 active; in the data active = max response mostly above about 13%, no sharp cut-off; inactive = mostly below about 14%; note: read at 38.3 µM for the half of the compounds with a filed dose; 0% is about no effect
Vaccinia Venus – inhibitors of vaccinia virus (Venus reporter); Potency, µM (top dose mostly 36.5 µM), for inactives: at the highest dose activity change, negative = inhibition, most hits filed as inhibitors; AID 720580; Vaccinia virus Venus reporter expression, fluorescence; 0.46% of 330,000 active; calls by dose curve; tested in A549 cells; note: potency is the fitted concentration of half-maximal effect; % is set by controls: 0 for no effect and ±100 for the full control effect; nearly all actives have a fitted effect of over 30% in size
MARV entry inh – inhibitors of Marburg virus binding or cell entry. 1.8% of 300,000 active. Marburg virus pseudotyped entry inhibition, cell reporter. AID 540276. Potency, µM (highest dose often 37.8 µM), for the others: at the highest dose activity change, negative = inhibition, usual class: inhibitors; calls by dose curve; tested in HEK293 cells; note: potency is the fitted concentration of half-maximal effect; % is set by controls: 0 for no effect and ±100 for the full control effect
Lassa entry inh – inhibitors of Lassa virus binding or cell entry; AID 540256; Lassa virus pseudotype entry inhibition, cell reporter; Potency, µM (highest dose often 37.9 µM), inactives show top-dose activity change, negative = inhibition, most hits filed as inhibitors; 1.2% of 300,000 active; calls by dose curve; tested in HEK293 cells; note: potency is the fitted concentration of half-maximal effect; % is set by controls: 0 for no effect and ±100 for the full control effect; nearly all actives have a fitted effect of over 50% in size
Numbers without * were called inactive; i = inactive; ? = inconclusive; · = not tested or not shown; [ ] = dose if it differs, or a comment. The sample as a whole holds a higher share of hits than the screen did.

SMILES	Vaccinia mCherry	Shiga toxin inh	Cycloheximide cs	Vaccinia Venus	MARV entry inh	Lassa entry inh
CC(=Nc1ccccc1C(F)(F)F)c1ccncc1	i	-1.2	-3.1	-2.3%	?	21.1%[46.1 µM]
Cc1cccc(NC(=O)C(=O)NCCc2csc(-c3ccc(C(F)(F)F)cc3)n2)c1C	-17.5%	·	·	-17.9%	·	?
Cn1nnnc1SCC(=O)c1cccs1	-1.5%	-4.2	18.3	-14.1%	?	11.5%
Cc1c(C2=CCN(S(=O)(=O)c3ccc(Cl)cc3)CC2)c2ccccc2n1CC(=O)N1CCCC1	-16.1%	·	·	-20.8%	10.0%[46.1 µM]	19.8%[46.1 µM]
Cc1ccc(S(=O)(=O)Nc2cccc(-c3ccc(N4CCCCCC4)nn3)c2)cc1C	·	114.8*	39.3*	·	·	·
COc1cccc(CNC2CCCCCCC2)c1OC	-0.1%	-3.0	-1.3	-3.3%	?	-24.0%[46.1 µM]
Cc1[nH]c2ccccc2c1/C=N/NC(=O)c1cccc(F)c1	·	62.0*	25.6*	·	·	·
O=C(NC(NC(=S)Nc1ccccc1Cl)C(Cl)(Cl)Cl)c1cccc(Cl)c1 (stereo unspecified)	12.6µM*	-11.6	2.4	?	?	?
COc1cccc(-c2nc(C=O)cs2)c1	·	30.7*	12.9	·	10.9%	19.2%
O=c1oc2ccc(Cl)cc2nc1/C=C(\O)c1cccs1	?	56.4*	61.5*	-24.4%	?	?
C=CCn1cnc2c(nnn2-c2ccc(Cl)cc2)c1=O	?	49.0	19.2	?	2.2%	5.0%
COc1ccc2nc(C)cc(Nc3ccc(N4CCN(C)CC4)cc3)c2c1	?	13.8	-3.0	10µM*	·	·
S=C(NCCc1ccccn1)Nc1ccccc1Cl	·	22.3	10.5	·	·	·
CC(CN1CCc2nnc(CNC(=O)c3cccc(F)c3)n2CC1)c1ccccc1 (stereo unspecified)	-12.4%	·	·	-10.4%	·	·
CC1(C)Cc2nc3sc(C(=O)O)c(N)c3cc2CS1	·	53.6	8.2	·	·	·
CCNc1oc(-c2cccc3ccccc23)nc1C#N	-24.6%	58.3*	27.5	-21.3%	8.0%	0.3%
O=C(NCc1ccccn1)c1ccc2nc(C3CCCCC3)oc2c1	-14.6%	31.9*	21.7*	-12.5%	6.7%[46.1 µM]	-4.7%[46.1 µM]
Cc1ccc(OCC(=O)NNC(=O)C(C)Sc2ncnc3sc(C)c(C)c23)cc1 (stereo unspecified)	·	-6.5	-0.9	·	18.2%	-1.4%
Cc1cccc(OCc2ccc(-c3nc(C#N)c(NCc4cccnc4)o3)o2)c1	-2.6%	·	·	?	?	4.3%[46.1 µM]
Cc1ccc2c(c1)C(c1ccc(F)cc1)N(C(=O)c1cccc(C(F)(F)F)c1)CC(=O)N2 (stereo unspecified)	-12.1%	·	·	-10.8%	?	-26.1%[46.1 µM]
COc1ccc2c(COC(=O)c3cccc(S(=O)(=O)NCC(C)C)c3)cc(=O)oc2c1	-2.7%	36.7	20.5*	-19.6%	-15.4%	?
CC(CC1=C2C=CC=CC2N=C1)NC(N)=O (stereo unspecified)	·	·	·	·	5.1%[46.1 µM]	·
O=C(NC(=S)Nc1cccc(O)c1)c1ccco1	-3.4%	94.4*	54.0*	-16.9%	·	·
CC1CCN(C(=O)CSc2ccc(-c3ccccc3)nn2)CC1	i	4.1	11.2	-4.8%	21.7%	?
O=[N+]([O-])c1cccc(-c2noc3c2-c2nc(Cc4cccc5ccccc45)sc2CC3)c1	-12.7%	·	·	-9.0%	·	·
SMILES	Vaccinia mCherry	Shiga toxin inh	Cycloheximide cs	Vaccinia Venus	MARV entry inh	Lassa entry inh
Cc1ccc(NC2Nc3cc(C)nn3S2)c(C)c1 (stereo unspecified)	-4.8%	83.2*	57.3*	-4.6%	-0.5%[46.1 µM]	-15.4%
O=C(NC1CCCCCC1)c1ccc([N+](=O)[O-])s1	?	·	·	-3.9%	?	10.8%
CCCNC(=O)Cn1c(=O)/c(=C\c2ccc(-c3ccc([N+](=O)[O-])cc3)o2)s/c1=C\C(=O)C(C)(C)C	0.1%	2.1	-0.9	51.4%	-6.1%	?
O=C(COC(=O)Cc1cn2ccsc2n1)NCc1ccc2c(c1)OCO2	-19.3%	12.6	4.8	-9.5%	3.3%[46.1 µM]	6.1%
N#Cc1c(N2CCSCC2)nsc1-c1ccccc1Cl	-0.5%	43.3	29.5*	-12.6%	-27.9%[46.1 µM]	?
CCN(CC)C(=O)Cn1c(=O)n(Cc2ccc(C(=O)NCCc3ccc(OC)c(OC)c3)cc2)c(=O)c2ccccc21	-2.5%	·	·	-11.0%	?	26.6%[46.1 µM]
CCOc1ccc(CCNC(=O)c2ccc3c(c2)N(Cc2cccc(Cl)c2)C(=O)c2ccccc2S3(=O)=O)cc1OCC	-10.4%	·	·	-5.6%	·	-17.9%[46.1 µM]
COc1ccc(CNC(=O)Cn2nc(C)c3nn(-c4ccc(Cl)cc4)c(C)c3c2=O)cc1	-16.3%	·	·	-18.1%	·	15.4%[46.1 µM]
Cc1cc(C(=O)OCC(=O)c2ccccc2)c2ccccc2n1	25.7%	0.6	-5.3	-2.1%	12.5%[46.1 µM]	9.9%
O=C(Cn1cc(S(=O)(=O)Cc2cccc(Cl)c2)c2ccccc21)Nc1ccccc1Cl	-24.5%	·	·	-15.6%	·	1.1%[46.1 µM]
COc1ccc(-c2nn(-c3ccccc3)cc2CNC(=O)c2cccc([N+](=O)[O-])c2)cc1	-17.5%	12.3	15.1*	-13.9%	3.5%[46.1 µM]	3.2%
CCC(=O)Nc1nc2ccccc2n1Cc1ccc(Cl)cc1	·	45.4	-1.9	·	11.6µM*	?
COc1ccc(NC(=O)CSc2nccn2C)cc1S(N)(=O)=O	2.3%	-2.1	-6.6	-8.9%	-4.4%[46.1 µM]	0.3%
CCOC(=O)c1ccc(Nc2nnc(C)c3ccccc23)cc1	-10.6%	56.1*	20.3*	2.0%	?	?
O=c1c2c3c(sc2ncn1/N=C/c1ccco1)CCCC3	-11.1%	75.7*	12.3	-11.3%	29.6%	?
O=C(c1ccc(OC(F)(F)F)cc1)c1ncc[nH]1	i	65.4*	39.0*	-7.1%	·	·
CCC(=O)NNc1nc2c(C)cc(C)cc2s1	-13.1%	19.8	12.5	-11.5%	?	?
COc1ccc(N(CC(=O)NCc2cccs2)S(=O)(=O)c2c(C)n[nH]c2C)cc1	·	-15.7	0.4	·	0.0%	5.5%
O=C(COC(=O)c1cncc(Br)c1)NC1CC1	·	-14.2	16.4*	·	6.7%	21.6%
C[C@@H]1O[C@@H](O[C@H]2C[C@@H](O)[C@]3(CO)[C@@H]4C(CC[C@]3(O)C2)[C@@]2(O)CC[C@H]([C@@H]3COC(=O)C3)[C@@]2(C)C[C@H]4O)[C@H](O)[C@H](O)[C@H]1O (stereo partly specified)	·	·	·	·	0.82µM*	2.31µM*
Cc1ccc(C(=O)Oc2cccc(-n3cnnn3)c2)cc1	-11.1%	57.2*	40.0*	-10.6%	1.1%[46.1 µM]	-29.7%[46.1 µM]
O=C(NCCS(=O)(=O)NCc1ccccc1)c1ccc2c(c1)OCO2	i	·	·	-0.2%	1.1%[46.1 µM]	19.6%
COC(=O)C(C)N1C(=O)S/C(=C/c2cc(C)n(C(C)C)c2C)C1=O (stereo unspecified)	·	105.7*	38.3*	·	?	-26.9%
CCOC(=O)COc1cc(N)c(Cl)cc1Cl	-4.6%	14.9	27.0*	-21.9%	7.2%[46.1 µM]	5.2%
CC(=O)NC(CC(=O)OC(C)C(=O)Nc1ccc(Cl)cn1)c1ccccc1 (stereo unspecified)	i	·	·	-11.6%	-1.4%	-1.2%
CCc1nn(CC(=O)NCc2ccccc2)c(=O)c2cccn12	-11.0%	·	·	-8.4%	?	11.2µM*
N#CC1=C(N)Oc2cc(O)ccc2C1c1ccc2c(c1)OCO2 (stereo unspecified)	?	-0.6	-1.2	-11.9%	15.3%[46.1 µM]	-6.1%[46.1 µM]
CN(C)/C=C/C(=O)c1cnc(-c2ccccn2)s1	i	90.2*	36.1*	4.0%	-15.1%[46.1 µM]	-4.9%
